In all, about 69,000 compounds went through this assay and about 8,600 (12%) showed an effect of 50% or more. For the sample, strong results were picked, then their nearest neighbours and some compounds at random.
Each molecule was assayed on Plasmodium berghei (assay: Screen against P. berghei liver stage (PbLuc), transformed with Luciferase, at 10uM). Conditions: tested at 10 uM.
Type: functional, HepG2

Structure (SMILES) | INHIBITION [%]
COc1cc(F)c(S(=O)(=O)Nc2cnc(O)cc2C)cc1OC | -3.83
CN(C)C(=O)N1C[C@@H]2CCCO[C@@H]2[C@H](N(C)Cc2ccco2)C1 | 41.8
CCC(C)NC(=O)c1ccn(COc2ccccc2Cl)n1 (stereo not given) | 34.2
Cc1ncc(CN2CCCC(O)(c3ccc(F)cc3)CC2)n1C (stereo not given) | 21.255
COCCNC(=O)[C@H]1C[C@@H]2CCN(c3ccccc3)C[C@H]2O1 | 10.5
CN1C[C@H]2CC[C@@H](CC1=O)N2C(=O)c1cc2ccccc2[nH]c1=O | -7.53
COc1cccc(CSCC(=O)NCc2cccnc2)c1 | 54.5
CCc1cc(N2CCC(n3cc(C(=O)NCC(C)C)nn3)CC2)ncn1 | 71.4
O=C(CCOCc1ccccc1)NS(=O)(=O)N1CCOc2ccccc21 | -13.6
CC(C)NC(=O)[C@H]1CCS(=O)(=O)[C@@H]2CN(c3ncc(F)cn3)C[C@H]12 | -13
CC(C)N1CCC(c2cccc(C(=O)N(C)C)n2)CC1 | -7.66
O=C1CCOC[C@]2(CN(Cc3ccccc3)C[C@H]2c2cccnc2)N1 | 20.6
Cc1cnc(N2CCC[C@@H]3CN(S(C)(=O)=O)C[C@@H]32)nc1 | 29.8
CNC(=O)C1CC2(CCN(C(=O)c3csnn3)CC2)c2ccccc21 (stereo not given) | 51.3
c1cnnc(N2CCCC2CNCc2noc(C3CC3)n2)c1 (stereo not given) | -29.8
COCCCN1CCCCC12CC(=O)N(Cc1ccccn1)C2 (stereo not given) | 18.7
COCCNC(=O)c1cc(OC)ccc1Br | -85
CC(=O)N1CCC(c2cncc(Oc3ccccc3)n2)CC1 | 41.5
O=C(c1c[nH]nn1)N1CCN(C(c2ccccc2)C(F)(F)F)CC1 (stereo not given) | -10.9
O=C(NCC1CCCCC1)N1C[C@@H]2C[C@@H]1CN2 | 9.97
Cn1cnc(S(=O)(=O)NCCCN2CCCC2=O)c1Cl | 4.71
Cc1ccc2c(n1)N(CCN(C)C)CCN(C(=O)c1ccsc1)C2 | 40.4
Cc1ccc(S(=O)(=O)n2ccn(C(=O)COc3ccccc3)c2=O)cc1 | 44.1
CCc1ccc(CNC(=O)c2ccc(N3CCOC3=O)cc2)s1 | 78.2
Cc1nn(C)c(C)c1C1CCCN1Cc1ccc(C(N)=O)cc1 (stereo not given) | 13.3
Cc1ccc(C(=O)NC2CCN(Cc3nc(C(C)C)no3)CC2)s1 | 13.8
COc1ccc(F)c(CNC2CCCc3nc(N(C)C)ncc32)c1 (stereo not given) | 37.6
COc1ccc2c(c1)OCC(C(=O)NCc1nc3c(s1)CCCC3)C2 (stereo not given) | -23.3
CCn1nccc1CNC(=O)C1CCCO1 (stereo not given) | 17
CN(C)C(=O)c1cccc(CN2CCN(CC(O)C(C)(C)C)CC2)c1 (stereo not given) | -13.5

Source: ChEMBL document CHEMBL4513216, “Probing the Open Global Health Chemical Diversity Library for Multistage-Active Starting Points for Next-Generation Antimalarials” (ACS Infect Dis, 2020)
